About 2,000 (36%) of roughly 5,500 compounds were called active. Roughly 18% stayed inconclusive and do not appear here. Cut-off read from the data, not from the text of the source: active = normalized growth mostly below about 0.91 (no sharp cut-off); inconclusive = no clear call, values can overlap the other calls; inactive = mostly above about 0.92. Some of the results follow.
Assay: chemical genetic growth profiling, strain panel (AID 1159580);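 note: tested at 20 µM; growth read once vehicle control cultures reached saturation at 30 °C; 1 = growth at the plate median or of vehicle wells; lower values mean less growth of the strain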
Conditions: S. cerevisiae deletion strains, growth OD

Measured: normalized growth

OC(Cn1cncn1)(Cn1cncn1)c1ccc(F)cc1F
inactive: locus YAL013W, strain DEP1, hits give low values 0.968 | locus YAL021C, strain ccr4, hits give low values 0.972 | locus YAL026C, strain drs2, hits give low values 0.911 | locus YAL030W, strain snc1, hits give low values 1 | locus YBL061C, strain skt5, hits give low values 0.995 | locus YBR009C, strain hhf1, hits give low values 0.998 | locus YBR021W, strain FUR4, hits give low values 0.936 | locus YBR023C, strain chs3, hits give low values 1.01 | locus YBR171W, strain sec66, hits give low values 0.971 | locus YBR229C, strain ROT2, hits give low values 1 | locus YBR231C, strain swc5, hits give low values 0.981 | locus YBR279W, strain paf1, hits give low values 1 | locus YCL011C, strain gbp2, hits give low values 1.01 | locus YCL016C, strain dcc1, hits give low values 0.987 | locus YCL029C, strain bik1, hits give low values 0.984 | locus YCL061C, strain MRC1, hits give low values 0.987 | locus YCL069W, strain vba3, hits give low values 1 | locus YCR088W, strain abp1, hits give low values 1.01 | locus YDL005C, strain med2, hits give low values 0.966 | locus YDL035C, strain GPR1, hits give low values 0.991 | locus YDL040C, strain nat1, hits give low values 1 | locus YDL074C, strain BRE1, hits give low values 1.03 | locus YDL101C, strain DUN1, hits give low values 0.993 | locus YDL134C, strain PPH21, hits give low values 1 | locus YDL185W, strain tfp1, hits give low values 0.948 | locus YDL192W, strain arf1, hits give low values 0.998 | locus YDR001C, strain nth1, hits give low values 1.01 | locus YDR069C, strain doa4, hits give low values 0.971 | locus YDR101C, strain arx1, hits give low values 1 | locus YDR150W, strain NUM1, hits give low values 0.985 | locus YDR159W, strain sac3, hits give low values 0.956 | locus YDR162C, strain NBP2, hits give low values 0.971 | locus YDR195W, strain ref2 1.1 | locus YDR297W, strain sur2, hits give low values 1 | locus YDR318W, strain mcm21, hits give low values 0.986 | locus YDR334W, strain swr1, hits give low values 0.996 | locus YDR335W, strain msn5, hits give low values 1.01 | locus YDR388W, hits give low values 1 | locus YDR392W, strain spt3, hits give low values 0.853 | locus YDR502C, strain sam2, hits give low values 0.992 | locus YEL003W, strain gim4, hits give low values 0.999 | locus YEL037C, strain rad23, hits give low values 1 | locus YEL061C, strain CIN8 (second series), hits give low values 1.01 | locus YEL061C, strain CIN8, hits give low values 0.993 | locus YER015W, strain faa2, hits give low values 1.01 | locus YER016W, strain bim1, hits give low values 1 | locus YER110C, hits give low values 0.974 | locus YER111C, strain swi4, hits give low values 0.999 | locus YER155C, strain BEM2 (second series), hits give low values 0.99 | locus YER155C, strain BEM2, hits give low values 1 | locus YER167W, strain BCK2, hits give low values 1.01 | locus YFR010W, strain ubp6, hits give low values 0.982 | locus YGL078C, strain dbp3, hits give low values 0.997 | locus YGL086W, strain mad1, hits give low values 0.997 | locus YGL167C, strain pmr1, hits give low values 1 | locus YGL173C, strain kem1, hits give low values 1.01 | locus YGL227W, strain vid30, hits give low values 1.01 | locus YGL240W, strain doc1, hits give low values 0.995 | locus YGL248W, strain PDE1, hits give low values 1.02 | locus YGL253W, strain hxk2, hits give low values 0.99 | locus YGR078C, strain PAC10, hits give low values 1.02 | locus YGR135W, strain pre9, hits give low values 0.979 | locus YGR252W, strain gcn5, hits give low values 1 | locus YHR013C, strain ard1, hits give low values 0.957 | locus YHR027C, strain rpn1, hits give low values 1.01 | locus YHR030C, strain SLT2, hits give low values 0.987 | locus YHR079C, strain IRE1 (second series), hits give low values 0.985 | locus YHR094C, strain hxt1, hits give low values 1.01 | locus YHR129C, strain ARP1, hits give low values 1 | locus YHR142W, strain chs7, hits give low values 1 | locus YHR200W, strain rpn10, hits give low values 0.961 | locus YIL066C, strain RNR3, hits give low values 1 | locus YIL073C, strain SPO22, hits give low values 0.943 | locus YIL125W, strain kgd1, hits give low values 1.01 | locus YIR030C, strain dcg1, hits give low values 0.997 | locus YJL092W, strain hpr5, hits give low values 0.998 | locus YJL095W, strain BCK1 (second series), hits give low values 1 | locus YJL095W, strain BCK1, hits give low values 1.07 | locus YJL115W, strain asf1, hits give low values 0.996 | locus YJL129C, strain trk1, hits give low values 1.06 | locus YJL134W, strain LCB3, hits give low values 0.994 | locus YJL154C, strain vps35, hits give low values 1.01 | locus YJL164C, strain tpk1, hits give low values 0.992 | locus YJL166W, strain qcr8, hits give low values 1 | locus YJL168C, strain set2, hits give low values 0.992 | locus YJL187C, strain SWE1 (second series), hits give low values 1.03
active: locus YDR137W, strain rgp1, hits give low values 0.508

From PubChem BioAssay AID1159580 (chemical genetic matrix, 2015)
